From PubChem BioAssay (NCI)
The panel holds about 83,000 compounds, 20% with a hit somewhere; the sample as a whole holds those more often.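 Testing used 96-well plates and a 48-hour single-concentration exposure. Example: -40 means 40% of the starting cells died.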 Unmarked numbers belong to inactive results. Active and inactive are the calls of the source. The calls were made as follows: active = growth percent below 10; inactive = the rest.

Columns and labels:
Assay in all cases: NCI-60 one-dose screen, 48 h (100 = growth as untreated, 0 = no growth, -100 = all killed)
[1] = test system: NCI-H23 lung; conditions: 10 µM unless noted
[2] = test system: NCI-H226 lung; conditions: 10 µM unless noted
[3] = test system: NCI-H322M lung; conditions: 10 µM unless noted
[4] = test system: HOP-62 NSCLC; conditions: 10 µM unless noted
[5] = test system: NCI-H460 lung; conditions: 10 µM unless noted
[6] = test system: NCI-H522 lung; conditions: 10 µM unless noted
[7] = test system: A549/ATCC NSCLC; conditions: 10 µM unless noted
[8] = test system: 786-0 renal; conditions: 10 µM unless noted
[9] = test system: COLO 205 colon; conditions: 10 µM unless noted
[10] = test system: DU-145 prostate; conditions: 10 µM unless noted
[11] = test system: K-562 leukemia; conditions: 10 µM unless noted
[12] = test system: MALME-3M melanoma; conditions: 10 µM unless noted
[13] = test system: MDA-MB-231 breast; conditions: 10 µM unless noted
[14] = test system: RXF 393 renal; conditions: 10 µM unless noted
[15] = test system: SF-268 CNS; conditions: 10 µM unless noted
[16] = test system: SF-295 CNS; conditions: 10 µM unless noted
[17] = test system: SF-539 CNS; conditions: 10 µM unless noted
[18] = test system: UACC-257 melanoma; conditions: 10 µM
[19] = test system: M14 melanoma; conditions: 10 µM unless noted
[20] = test system: HOP-92 NSCLC; conditions: 10 µM unless noted

Row | SMILES | growth [1] | growth [2] | growth [3] | growth [4] | growth [5] | growth [6] | growth [7] | growth [8] | growth [9] | growth [10] | growth [11] | growth [12] | growth [13] | growth [14] | growth [15] | growth [16] | growth [17] | growth [18] | growth [19] | growth [20]
1 | COC(=O)c1c(C(=O)OC)c2n(CC(=O)Nc3cccc4cccnc34)c3ccccc3n2c1C(=O)c1ccc(C)cc1 | 94.1% | 88% | 99% | 96% | 103% | 80.5% | 91.2% | 101% | 114% | 105% | 91.2% | 97.7% | 88.4% | 97.8% | 97.2% | 95.1% | 106% | 104% | 99.9% | –
2 | COc1cc(C2CC(c3ccc(Nc4nc(NCCO)nc(Nc5ccc(Cl)cc5)n4)cc3)=Nc3c(N)nc(N)nc3N2)cc(OC)c1OC (centres undefined) | 74% | 81.7% | 82.2% | 43.3% | 56.3% | 60.7% | 103% | 46.9% | 90.4% | 65.7% | 16.4% | 85.7% | 60.6% | 45% | 63% | 77.6% | 80.1% | 92.1% | 81.2% | –
3 | NC(=S)N/N=C(/C=C/c1cn(-c2ccccc2)nc1-c1ccc(Cl)cc1)c1cc2ccccc2oc1=O | 46.5% | 62.2% | 60% | 43% | 18.3% | 46.9% | 41.4% | 58.1% | 38.1% | 57.7% | 20.8% | 71.2% | 48.9% | 106% | 52.9% | 25.2% | 51.1% | 76.3% | 54.1% | –
4 | C=CCn1c(SCC(=O)Nc2cccc(C(=O)/C=C/c3cc(OC)c(OC)c(OC)c3)c2)nc2ccccc2c1=O | 24.4% | 75.8% | 67.1% | 45.8% | 16.8% | 39.2% | 80.2% | 43.7% | 108% | 13.7% | – | 71% | 29.5% | 17.1% | 70.3% | 83.5% | 21.1% | 80.9% | 63% | –
5 | O=c1oc2ccc(-c3ccc(F)cc3F)cc2c(=O)n1-c1cccc(C(F)(F)F)c1 | 0.0881% (active) | 13.4% | 3.52% (active) | 15% | – | 0.254% (active) | 9.67% (active) | 14.7% | 87.3% | 15.6% | 12.9% | -14.7% (active) | -4.78% (active) | -24.7% (active) | 16.1% | -17.3% (active) | 11.6% | -9.2% (active) | – | -25.6% (active)
6 | COc1ccc(-c2nnc(/N=C3/C(=O)Nc4ccc(Br)cc43)o2)cc1 | 95.5% | 101% | 93.9% | 106% | – | 98.6% | 104% | 103% | 105% | 101% | 93.1% | 98.4% | 108% | 112% | 99.3% | 99.2% | 97.9% | 106% | 101% | 97.1%
7 | COc1ccc(/C=N/Nc2nc(Nc3ccccc3)nc(Nc3ccc(S(N)(=O)=O)cc3)n2)cc1 | 70.3% | 73.2% | 84.6% | 80.4% | – | 82.5% | 87.1% | 73.7% | 76.9% | 65.3% | 49.4% | 81.3% | 67.2% | 22.9% | 90.9% | 70.4% | 48% | 96.4% | – | 95.7%
8 | Cc1cnc2nc(NN)[nH]n12 | 104% | 93.4% | 100% | 93% | – | 93.1% | 99.2% | 103% | 101% | 109% | 103% | 102% | 106% | 119% | 99.8% | 95.2% | 100% | 101% | 101% | 100%
